Measured values published in PubChem BioAssay (Tox21).
Records with an inconclusive call do not appear. The source made the active and inactive calls. Unless noted, calls follow the shape of the dose curve; as a rule, active = well fitted curve in the direction sought with a large enough effect in the repeat runs; inconclusive = weak or mixed curves; inactive = no such curve, though single readings can be large; an effect the other way counts as inactive or inconclusive.

Assays:
[1] = qHTS assay to identify small molecule antagonists of the thyroid receptor (TR) signaling pathway (AID 743065); also: series mostly up to about 70 µM; nearly all actives have a fitted effect of over 55% in size
Procedure, shortened: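 GH3.TRE-Luc rat pituitary cells (two TREs driving luciferase) were dosed with compound, then stimulated with 1 nM T3 (final) for 23.5 h at 37 C. ONE-Glo luminescence was the read-out, with CellTiter-Fluor fluorescence as the cytotoxicity counter-screen.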

[2] = test system: thyroid hormone receptor (rat, GH3 cells); test: qHTS assay to identify small molecule agonists of the thyroid receptor (TR) signaling pathway (AID 743066; calls by dose curve)
[3] = target: Estrogen receptor (Homo sapiens) (UniProt P03372); test: qHTS assay to identify small molecule antagonists of the estrogen receptor alpha (ER-alpha) signaling pathway (AID 743069; active = well fitted curve in the direction sought with a large enough effect in the signal ratio in the repeat runs, not every such curve was filed as active; the % refers to the signal ratio)
Procedure, shortened: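 In this cell-based reporter format, GripTite HEK293 cells harbouring ER-alpha-UAS-bla were grown overnight with 2% charcoal-stripped FBS, dosed with DMSO-dissolved compounds, then challenged with 17beta-estradiol. After 18 hr at 37C, beta-lactamase activity was detected by FRET fluorescence.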

[4] = qHTS assay to identify small molecule antagonists of the estrogen receptor alpha (ER-alpha) signaling pathway - cell viability counter screen (AID 743074; calls by dose curve; also: nearly all actives have a fitted effect of over 45% in size)
[5] = target: Estrogen receptor (Homo sapiens) (UniProt P03372); test: qHTS assay to identify small molecule agonists of the estrogen receptor alpha (ER-alpha) signaling pathway (AID 743075; calls by dose curve)
[6] = qHTS assay to identify small molecule antagonists of the estrogen receptor alpha (ER-alpha) signaling pathway using the BG1 cell line (AID 743080; calls by dose curve;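 also: BG1 cells stimulated with 17beta-estradiol alongside compound; series mostly up to about 70 µM; nearly all actives have a fitted effect of over 25% in size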)
Procedure, shortened: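 Luminescence from a 4×ERE-luciferase reporter in BG1-Luc-4E2 cells served as read-out. Cells, pre-cultured 5 days in stripped-serum phenol-red-free medium, were exposed to compound with 17beta-estradiol co-stimulation for 21.5 h at 37 C.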

[7] = target: Aromatase (Homo sapiens) (UniProt P11511); test: qHTS assay to identify aromatase inhibitors (AID 743083); also: series mostly up to about 70 µM; nearly all actives have a fitted effect of over 55% in size
[8] = qHTS assay to identify aromatase inhibitors - cell viability counter screen (AID 743084);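 also: cells stimulated with testosterone during compound exposure; nearly all actives have a fitted effect of over 55% in size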
[9] = qHTS assay to identify small molecule that activate the aryl hydrocarbon receptor (AhR) signaling pathway - cell viability counter screen (AID 743086);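 also: HepG2 liver cells carrying the AhR DRE luciferase reporter; series mostly up to about 70 µM; nearly all actives have a fitted effect of over 45% in size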
Procedure, shortened: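 HepG2-AhR-luc (HG2L7.5c1) cells, 4000/well, treated 24 h at 37 C with compound; viability measured as CellTiter-Fluor fluorescence after 30 min in the same wells as the luciferase read.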

[10] = target: Peroxisome proliferator-activated receptor gamma (Homo sapiens) (UniProt P37231); test: qHTS assay to identify small molecule agonists of the peroxisome proliferator-activated receptor gamma (PPARg) signaling pathway (AID 743094; active = well fitted activation curve with a large enough effect in the signal ratio in the repeat runs, not every such curve was filed as active; the % refers to the signal ratio)
Procedure, shortened: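 Agonism was assessed in a beta-lactamase reporter system, HEK293H cells with a stably integrated UAS-bla construct under PPARg control; the 17 h treatment at 37C preceded a 1 h room-temperature FRET substrate read.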

[11] = target: Peroxisome proliferator-activated receptor gamma (Homo sapiens) (UniProt P37231); test: qHTS assay to identify small molecule antagonists of the peroxisome proliferator-activated receptor gamma (PPARg) signaling pathway (AID 743191; calls by dose curve; also: series mostly up to about 63 µM; nearly all actives have a fitted effect of over 30% in size)
Procedure, shortened: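 GeneBLAzer PPARg UAS-bla HEK293H cells, 5 h post-plating, exposed to compounds 17 h at 37C. LiveBLAzer B/G FRET substrate added for 1 h at room temperature; beta-lactamase reporter read by fluorescence intensity.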

[12] = qHTS assay to identify small molecule antagonists of the peroxisome proliferator-activated receptor gamma (PPARg) signaling pathway - cell viability counter screen (AID 743194); also: nearly all actives have a fitted effect of over 55% in size
Procedure, shortened: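 Cytotoxicity counter screen in PPARg-bla HEK293H cells, same wells as reporter assay. Compounds plus 50 nM rosiglitazone (final) for 17 h at 37 C, then viability read by CellTiter-Glo luminescence.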

[13] = qHTS assay for small molecule agonists of the antioxidant response element (ARE) signaling pathway (AID 743202; active = well fitted activation curve with a large enough effect in the signal ratio in the repeat runs, not every such curve was filed as active; the % refers to the signal ratio)
Procedure, shortened: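 HepG2 ARE-bla cells; 16 h treatment at 37 C; FRET-based beta-lactamase fluorescence read after 2 h substrate incubation at room temperature.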

[14] = qHTS assay for small molecule agonists of the antioxidant response element (ARE) signaling pathway - cell viability counter screen (AID 743203; calls by dose curve; also: nearly all actives have a fitted effect of over 55% in size)
Procedure, shortened: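 ATP content via CellTiter-Glo luminescence served as the viability measure. Cells: ARE-bla HepG2, 2,000 per well. Exposure: 16 hrs, 37C/5% CO2.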

[15] = qHTS assay for small molecule activators of the heat shock response signaling pathway - cell viability counter screen (AID 743209); also: nearly all actives have a fitted effect of over 50% in size
Procedure, shortened: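 Compounds dissolved in DMSO were added to overnight-plated HSE-bla HeLa cells and left 5 h at 37 C. Cell viability was quantified by luminescence using CellTiter-Glo.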

[16] = qHTS assay for small molecule activators of the heat shock response signaling pathway (AID 743210; active = well fitted activation curve with a large enough effect in the signal ratio in the repeat runs, with a control signal flat, not every such curve was filed as active; the % refers to the signal ratio;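 also: HeLa cells with beta-lactamase reporter driven by heat shock elements; series mostly up to about 63 µM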)
Procedure, shortened: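 Following overnight attachment, HSE-bla HeLa cells received test compounds for 5 h at 37 C; beta-lactamase activity was then detected via FRET substrate fluorescence.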

[17] = qHTS assay to identify small molecule agonists of the peroxisome proliferator-activated receptor delta (PPARd) signaling pathway - cell viability counter screen (AID 743211); also: nearly all actives have a fitted effect of over 55% in size
Procedure, shortened: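 Viability was measured as CellTiter-Glo luminescence (30 min, room temperature) in the same wells as the beta-lactamase readout. GeneBLAzer PPARd UAS-bla HEK293H cells received compound after 5 h plating and were incubated 17 h at 37 C.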

[18] = target: Estrogen receptor (Homo sapiens) (UniProt P03372); test: qHTS assay to identify small molecule agonists of the estrogen receptor alpha (ER-alpha) signaling pathway using the BG1 cell line (AID 743079); also: nearly all actives have a fitted effect of over 20% in size
[19] = qHTS assay to identify small molecule antagonists of the estrogen receptor alpha (ER-alpha) signaling pathway using the BG1 cell line - cell viability counter screen (AID 743081);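 also: compound given together with 17beta-estradiol as the ER stimulus; series mostly up to about 70 µM; nearly all actives have a fitted effect of over 45% in size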
[20] = target: Aryl hydrocarbon receptor (Homo sapiens) (UniProt P35869); test: qHTS assay to identify small molecule that activate the aryl hydrocarbon receptor (AhR) signaling pathway (AID 743085);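 also: HG2L7.5c1 human HepG2 liver cells with stably integrated DRE-driven firefly reporter; series mostly up to about 70 µM; nearly all actives have a fitted effect of over 15% in size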
Procedure, shortened: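 Luminescence (ONE-Glo) from a dioxin-responsive-element luciferase reporter in HG2L7.5c1 HepG2 cells after 24 hr compound exposure at 37C; viability measured by CellTiter-Fluor fluorescence beforehand.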

Measured: Potency

Chain of Aromatase (Homo sapiens) (P11511 whole entry, looked up): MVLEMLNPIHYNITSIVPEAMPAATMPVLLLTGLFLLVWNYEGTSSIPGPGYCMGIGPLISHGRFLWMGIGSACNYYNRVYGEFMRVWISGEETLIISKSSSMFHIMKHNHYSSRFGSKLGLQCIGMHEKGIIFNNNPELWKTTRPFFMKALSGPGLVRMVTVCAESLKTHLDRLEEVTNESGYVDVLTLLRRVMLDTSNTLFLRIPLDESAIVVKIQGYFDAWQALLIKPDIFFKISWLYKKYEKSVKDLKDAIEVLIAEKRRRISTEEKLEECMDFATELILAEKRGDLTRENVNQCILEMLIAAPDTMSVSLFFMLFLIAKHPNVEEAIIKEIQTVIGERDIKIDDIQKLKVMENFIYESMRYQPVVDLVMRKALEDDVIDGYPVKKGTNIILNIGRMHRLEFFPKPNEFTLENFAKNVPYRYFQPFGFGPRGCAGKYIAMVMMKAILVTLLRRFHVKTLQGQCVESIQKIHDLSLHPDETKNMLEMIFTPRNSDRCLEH
Chain of Peroxisome proliferator-activated receptor gamma (Homo sapiens) (P37231 whole entry, looked up): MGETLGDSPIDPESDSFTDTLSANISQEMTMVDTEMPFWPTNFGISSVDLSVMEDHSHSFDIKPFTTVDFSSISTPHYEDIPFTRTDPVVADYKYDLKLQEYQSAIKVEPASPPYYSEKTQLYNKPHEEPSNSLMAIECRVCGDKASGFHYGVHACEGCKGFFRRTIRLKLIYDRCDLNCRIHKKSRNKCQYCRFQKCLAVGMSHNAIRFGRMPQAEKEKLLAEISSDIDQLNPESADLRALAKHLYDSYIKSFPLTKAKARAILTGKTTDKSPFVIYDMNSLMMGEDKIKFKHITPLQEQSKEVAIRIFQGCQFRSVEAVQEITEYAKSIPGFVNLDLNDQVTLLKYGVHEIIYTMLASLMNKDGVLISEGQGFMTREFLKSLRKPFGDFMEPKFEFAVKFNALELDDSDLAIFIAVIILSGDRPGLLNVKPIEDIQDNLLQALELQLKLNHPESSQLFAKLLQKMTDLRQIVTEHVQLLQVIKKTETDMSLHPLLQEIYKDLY
Chain of Aryl hydrocarbon receptor (Homo sapiens) (P35869 whole entry, looked up): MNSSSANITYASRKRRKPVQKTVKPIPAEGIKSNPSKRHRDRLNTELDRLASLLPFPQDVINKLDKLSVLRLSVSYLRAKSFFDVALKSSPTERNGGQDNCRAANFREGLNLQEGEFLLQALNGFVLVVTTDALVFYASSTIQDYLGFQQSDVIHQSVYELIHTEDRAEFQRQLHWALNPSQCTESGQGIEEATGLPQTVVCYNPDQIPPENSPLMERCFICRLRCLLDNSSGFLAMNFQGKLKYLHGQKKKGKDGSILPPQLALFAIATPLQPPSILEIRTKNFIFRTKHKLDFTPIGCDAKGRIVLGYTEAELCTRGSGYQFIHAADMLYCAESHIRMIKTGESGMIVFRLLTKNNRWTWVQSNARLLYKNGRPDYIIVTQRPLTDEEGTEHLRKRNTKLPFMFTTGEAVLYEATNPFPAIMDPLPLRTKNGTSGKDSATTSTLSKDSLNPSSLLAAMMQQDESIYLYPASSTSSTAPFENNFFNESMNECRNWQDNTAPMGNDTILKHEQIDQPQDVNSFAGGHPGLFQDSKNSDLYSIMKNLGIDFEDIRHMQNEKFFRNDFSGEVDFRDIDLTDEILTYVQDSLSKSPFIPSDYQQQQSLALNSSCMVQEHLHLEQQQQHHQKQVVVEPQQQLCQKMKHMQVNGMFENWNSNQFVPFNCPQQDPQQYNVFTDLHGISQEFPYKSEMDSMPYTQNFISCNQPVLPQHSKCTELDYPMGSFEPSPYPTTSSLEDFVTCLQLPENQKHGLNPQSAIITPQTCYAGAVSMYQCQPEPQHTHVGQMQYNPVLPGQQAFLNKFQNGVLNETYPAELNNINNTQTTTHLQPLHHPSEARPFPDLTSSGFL
Chain of Estrogen receptor (Homo sapiens) (P03372 whole entry, looked up): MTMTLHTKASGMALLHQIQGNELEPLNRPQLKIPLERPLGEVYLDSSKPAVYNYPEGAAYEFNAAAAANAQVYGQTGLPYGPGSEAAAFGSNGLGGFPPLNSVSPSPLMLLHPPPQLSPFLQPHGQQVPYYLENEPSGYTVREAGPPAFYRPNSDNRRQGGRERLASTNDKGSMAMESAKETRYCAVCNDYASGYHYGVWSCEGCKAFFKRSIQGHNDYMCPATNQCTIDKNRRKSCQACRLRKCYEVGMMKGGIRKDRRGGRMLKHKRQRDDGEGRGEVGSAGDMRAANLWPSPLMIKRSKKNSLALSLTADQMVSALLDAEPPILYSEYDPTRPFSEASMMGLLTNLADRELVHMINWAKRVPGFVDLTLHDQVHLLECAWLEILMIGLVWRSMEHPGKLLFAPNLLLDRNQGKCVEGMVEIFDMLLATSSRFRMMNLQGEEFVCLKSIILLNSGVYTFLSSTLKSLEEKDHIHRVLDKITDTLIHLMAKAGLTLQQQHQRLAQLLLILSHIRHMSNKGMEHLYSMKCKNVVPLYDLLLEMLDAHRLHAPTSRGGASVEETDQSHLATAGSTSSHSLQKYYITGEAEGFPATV

CN1CCN(c2c(F)cc3c(=O)c(C(=O)O)cn(CCF)c3c2F)CC1
not listed: [18] | [19] | [20]
inactive: all other assays above

ICCc1ccccc1
not listed: [5]
inactive: all other assays above

COC(C)CCO (configuration not stated)
not listed: [3] | [5] | [6] | [18]
inactive: all other assays above

Cc1nc(-c2ccccn2)ncc1C(=O)Nn1cc(C)c2cc(F)ccc21
not listed: [6] | [10] | [11] | [13] | [17] | [18] | [20]
inactive: all other assays above

OCCN1CCN(CCO)CC1
not listed: [3] | [5] | [6] | [18]
inactive: all other assays above

CCC(=O)O[C@]1(C(=O)SCF)[C@H](C)C[C@H]2[C@@H]3C[C@H](F)C4=CC(=O)C=C[C@]4(C)[C@@]3(F)[C@@H](O)C[C@@]21C
not listed: [3] | [6]
inactive: all other assays above

OCCN(CCO)c1ccccc1
not listed: [11] | [18]
inactive: all other assays above
